Rows were chosen to be rich in hits. Some 2.4% of all compounds tested hit in one or more screens of this group.
D2 PAM-1: positively modulates the human D2 dopamine receptor allosterically; P14416; HEK293 T-REx D2, calcium flux, EC20 dopamine potentiation; potentiation, % at 10 µM; 0.34% of 340,000 active; AID 485347;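 active = potentiation over 3 SD above the plate norm, cut at about 30% in these data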; note: 0% is about no effect
Target sequence (P14416 whole entry, looked up): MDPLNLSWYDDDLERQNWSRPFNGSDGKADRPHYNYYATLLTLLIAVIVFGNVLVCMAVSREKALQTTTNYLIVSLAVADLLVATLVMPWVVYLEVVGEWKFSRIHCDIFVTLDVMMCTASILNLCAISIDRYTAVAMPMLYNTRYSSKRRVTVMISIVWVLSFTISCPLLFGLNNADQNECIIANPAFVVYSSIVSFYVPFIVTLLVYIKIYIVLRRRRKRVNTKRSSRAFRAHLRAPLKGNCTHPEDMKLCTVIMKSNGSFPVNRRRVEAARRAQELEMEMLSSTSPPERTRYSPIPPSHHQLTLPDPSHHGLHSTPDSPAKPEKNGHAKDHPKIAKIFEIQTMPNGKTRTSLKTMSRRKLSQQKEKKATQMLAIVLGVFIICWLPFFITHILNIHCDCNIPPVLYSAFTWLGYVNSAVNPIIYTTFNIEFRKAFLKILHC
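Primary screen. Calcium kinetics in induced HEK293 T-REx D2 cells: compound pre-addition 180 s, EC20 dopamine, 180 s more.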
D2 antag: antagonists of human D2 dopamine receptor; inhibition, % at 10 µM; 2% of 340,000 active; HEK293 TREx D2 cells, calcium flux, dopamine EC80; AID 485344; P14416; in the data active = inhibition above about 30%; inactive = below that, where a call was filed; note: 0% is about no effect
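Measurement of antagonist activity uses fluorescent calcium dye in inducible HEK293 T-REx D2 cells: 10 s baseline, compound addition with 180 s read, EC80 dopamine addition with a further 180 s read.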
D2 PAM-2: human D2 receptor positive allosteric modulation. potentiation, % (test concentration not listed). DiscoveRx D2 beta-arrestin cells, luminescence, 90 min; 100% = 57 uM dopamine signal. 0.23% of 360,000 active. P14416. AID 624464; in the data active = potentiation above about 50%
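PathHunter D2 cells, attached overnight at 37 deg C, received compound in DMSO plus dopamine at EC20 (50 nM final) for 90 min at 37 deg C. Beta-arrestin recruitment was read as luminescence after 1 h with detection reagent at ambient temperature.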
D2 ag-1: agonists of human D2 dopamine receptor (beta-arrestin); P14416; DiscoveRx PathHunter D2 beta-arrestin, luminescence, 90 min; 100% = 57 uM dopamine signal; 0.084% of 360,000 active; activation, % (test concentration not listed); in the data active = activation above about 40%
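DiscoveRx PathHunter D2 beta-arrestin cells (2,100/well) attached overnight, then compound-stimulated 90 min at 37 C in HBSS/10 mM HEPES/0.1% Tween-20 buffer; beta-galactosidase complementation read by luminescence after 1 h at ambient temperature. Dopamine 57 uM final (EC100) as control.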
D2 ag-2: activates the human D2 dopamine receptor; activation, % at 2 µM; 0.53% of 340,000 active; P14416; HEK293 T-REx D2 cells, calcium flux agonist mode;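 active = activation over 3 SD above normal in the single-dose calcium agonist read, cut at about 30% in these data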; note: 0% is about no effect
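Calcium-flux readout, 1 cycle/sec over 180 s following compound pin transfer, in inducible HEK293 Trex D2 cells (force-coupled); dopamine controls included. Positive calcium responses during this window marked compounds as potential agonists.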
* hit, by the source's call; ? = inconclusive; . = not tested or not shown; ! = a repeat was not active.

SMILES	D2 PAM-1	D2 antag	D2 PAM-2	D2 ag-1	D2 ag-2
Cc1cc(C)n(CC(=O)O)n1	12	-21	5	-4	0
O=S(=O)(c1ccc(-c2csc(=Nc3ccc(OC(F)(F)Cl)cc3)n2CCCO)cc1)N1CCCC1	15	.	.	.	0
O=C(O)CCCC(=O)Nc1ccc(N2CCCC2)cc1	1	-3	69*	5	0
O=c1c([N+](=O)[O-])c(NCCN2CCCCCC2)c2ccccc2n1-c1ccccc1	-20	49*	-4	2	0
c1ccc(Cn2nnc3c(N4CCc5ccccc54)ncnc32)cc1	36*	-18	-20	-1	1
Cc1ccccc1C(=O)NN1CCOCC1	-2	-7	6	1	1
COC(=O)C1=CN(CC2CCCO2)C=C(C(=O)OC)C1c1cccc(O)c1 (stereo not given)	12	-14	-11	-4	1
CCN(CC)c1ccc(/C=C/C(=O)c2ccc(Br)cc2)cc1	-21	71*	15	-2	94*
CSCCC(NC(=O)c1ccco1)C(=O)O (stereo not given)	31*	-12	-6	-2	1
Cc1c(C(=O)N(Cc2ccc(N(C)C)cc2)CC2CCCO2)oc2ccc(Br)cc12 (stereo not given)	13	.	.	.	-1
N/C(=N\OC(=O)c1cccc(F)c1)c1cccc([N+](=O)[O-])c1	.	.	85*	?	.
CCCn1c(Nc2cccc(OC)c2)nc2ccccc21	4	39*	-5	3	-1
CCC(C)(C)n1nnnc1C(c1ccc(O)c(OC)c1)N1CCc2ccccc2C1 (stereo not given)	2	35*	-10	-1	0
COc1ccc(NC(=O)CCN2C(=O)c3ccc([N+](=O)[O-])cc3C2=O)c(OC)c1	-2	1	56*	?	-1
Cc1ccccc1C(=O)NNC(=O)c1ccoc1C	.	.	-5	0	.
Cc1ccccc1C(=O)NCCNC(=O)c1ccccn1	0	-3	-8	-5	3
Cc1ccccc1NC(=O)C1CCN(S(=O)(=O)c2cccc3nonc23)CC1	44*!	5	0	-4	-2
COc1cc2c(C)nc(C)c(C#N)c2cc1OC	39*	4	-3	1	1
O=C(Cc1cnn(-c2ccccc2)c1)c1ccc(O)c(O)c1O	7	-2	110*	?	0
CCOC(=O)Nc1sc2c(c1C#N)CCCC2	-6	9	-2	-2	0
CC1=C(C(=O)NCCN2CCN(C)CC2)C2(CCC(C)CC2)OC1=O (stereo not given)	23	61*	-7	-1	0
C=CCc1cccc(/C=N/NC(=O)C(C)Nc2cccc(C)c2)c1O (stereo not given)	-9	31*	-12	-4	0
Cc1ccccc1OCCCCCNCCO	-7	-1	-9	0	0
O=C1CCCc2c1cc(C(=O)O)c(=O)n2-c1ccccc1	-4	7	3	-2	0
OCCC1CN(Cc2ccc(F)cc2)CCN1CCCc1ccccc1 (stereo not given)	-17	-7	-4	-1	1
SMILES	D2 PAM-1	D2 antag	D2 PAM-2	D2 ag-1	D2 ag-2
CCOc1ccccc1-n1c(SCC(=O)N2CCCC2)nnc1-c1ccc(O)cc1	31*	2	-3	0	-1
Cc1ccc(Cn2c(C(=O)O)c(CNCc3ccc(OC(C)C)cc3)c3ccc(C)cc32)cc1	2	.	.	.	0
COc1ccc(Cn2c(CCC(=O)NCc3cccc(Cl)c3)nc3cccnc32)cc1	29	.	.	.	-1
O=C(COC(=O)CCNS(=O)(=O)c1ccccc1F)Nc1nnc(-c2ccccc2)o1	-8	32*	9	-6	-1
Cc1cc(C)c(NC(=O)C(C)N2CCCCCC2)c(C)c1 (stereo not given)	1	-11	-4	-2	0
Cc1oc(-c2ccccc2F)nc1CSCC(=O)NCc1ccc2c(c1)OCO2	33*	-4	8	-4	-3
O=C(O)CCCCCNS(=O)(=O)c1cccc2c1C(=O)c1ccccc1C2=O	1	6	76*	13	-2
CCOc1ccccc1NC(=O)CSc1nnnn1-c1ccc(C(=O)OC)cc1	8	50*	-7	-1	-1
COc1ccc(-c2[nH]ncc2CN2CCCC(C(=O)c3ccc(OC)cc3OC)C2)cc1 (stereo not given)	-15	1	-15	-4	0
COc1ccccc1NS(=O)(=O)c1cccc2cccnc12	6	31*	-7	-7	0
O=C(NCC(c1ccco1)S(=O)(=O)c1cccs1)c1ccccc1 (stereo not given)	2	.	.	.	1
CC(Sc1nnc2ccc3ccccc3n12)C(=O)Nc1ccc(Cl)cc1 (stereo not given)	9	.	.	.	-1
CCC(C)NC(=O)c1cc2n(n1)CCCN(Cc1ccc(C)cc1)C2=O (stereo not given)	2	.	.	.	1
O=C(CSC1=Nc2ccccc2N=C(c2ccc(F)cc2)C1)Nc1cc(F)ccc1F	-11	.	.	.	1
Cn1c(=O)c(NC2CCCCC2)c2c3c(cccc31)C(=O)c1ccccc1-2	-10	60*	-1	4	110*
CNC(=O)CSc1nnnn1-c1cc(C)ccc1C	46*	4	-13	-4	-1
Cc1nn(-c2ccc(N3CCOCC3)nn2)c(C)c1CCC(=O)Nc1ccc(F)cc1F	20	.	.	.	0
O=C(NCC1CCCO1)c1cc(S(=O)(=O)N2CCOCC2)ccc1Cl (stereo not given)	-3	-15	-12	-4	0
CC(C)Oc1ccc(CNC(=O)Cn2nc(N3CCN(c4ccccc4)CC3)ccc2=O)cc1	6	.	.	.	0
Cc1c(C)c2c(OCC(=O)NCc3ccco3)cc3c(c2oc1=O)CCC(C)(C)O3	3	30*	-20	-3	1
COc1cccc(NC(=O)c2sc3nc(C)c(C(=O)Nc4ccc(C)cc4C)c(-c4ccc(C)o4)c3c2N)c1	0	.	.	.	1
COc1ccc(N2CC(NC(=O)c3ccc(S(=O)(=O)N4CCCCC4)cc3)CC2=O)cc1 (stereo not given)	-6	.	.	.	1
Cc1nc(Cl)sc1C(=O)Nc1ccccc1Cl	6	-8	53*	2	-1
c1ccc(CNc2nc3ccccc3n3cnnc23)nc1	0	20	-2	-1	1
CCCN1CCC(=O)N([C@H](CN=[N+]=[N-])Cc2ccccc2)CC1	6	38*	-13	-3	0
SMILES	D2 PAM-1	D2 antag	D2 PAM-2	D2 ag-1	D2 ag-2
O=c1cc(CN2CCN(Cc3ccccc3)CC2)c2cc(Cl)ccc2o1	-7	4	-47	-8	-1
COc1ccccc1CNC(=O)C(=O)NCC(c1cccs1)S(=O)(=O)c1ccccc1 (stereo not given)	19	.	.	.	-1
CCOC(=O)c1c(NC(=O)C[n+]2ccccc2)sc2c1CCCC2	-22	46*	-39	-4	0
Cc1cccc(C)c1NC(=O)CN1C(=O)S/C(=C\c2cccn2C)C1=O	1	30*	3	1	0
N#Cc1ccc(CN2C(=O)c3ccccc3Sc3ccc(C(=O)OCc4ccco4)cc32)cc1	-8	.	.	.	0
CCn1ccc2c(OCC(=O)Nc3ccccc3C(F)(F)F)cccc2c1=O	-6	.	.	.	.
COc1ccccc1-c1cc(C(=O)NCc2cccs2)no1	-24	76*	-31	-2	1

Screens (PubChem BioAssay)
